From PubChem BioAssay (Tox21)
“And” between values parts separate entries of the source, which are not always exact repeats. Identical values can stand only once. Results filed as inconclusive are left out. The source made the active and inactive calls. Unless noted, calls come from the whole dose curve; as a rule, active = well fitted curve in the direction sought with a large enough effect in the repeat runs; inconclusive = weak or mixed curves; inactive = no such curve, though single readings can be large; an effect the other way counts as inactive or inconclusive.

Assays:
[1] = qHTS assay to identify aromatase inhibitors - cell viability counter screen (AID 743084);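 note: cells stimulated with testosterone during compound exposure; nearly all actives have a fitted effect of over 55% in size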; note: potency is the fitted concentration of half-maximal effect
[2] = qHTS assay to identify small molecule that activate the aryl hydrocarbon receptor (AhR) signaling pathway - cell viability counter screen (AID 743086); note: nearly all actives have a fitted effect of over 45% in size; note: potency is the fitted concentration of half-maximal effect
In short: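 Cytotoxicity counter screen: CellTiter-Fluor signal (30 min, 37 C) in 4000 HepG2 cells/well carrying the DRE-luciferase reporter, following 24 h compound exposure at 37 C.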

[3] = target: Peroxisome proliferator-activated receptor gamma (Homo sapiens) (UniProt P37231); test: qHTS assay to identify small molecule agonists of the peroxisome proliferator-activated receptor gamma (PPARg) signaling pathway (AID 743094; active = well fitted activation curve with a large enough effect in the signal ratio in the repeat runs, not every such curve was filed as active; the % refers to the signal ratio)
In short: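 Fluorescence-based beta-lactamase readout in HEK293H PPARg UAS-bla cells after 17 h compound exposure (37C) and 1 h B/G FRET substrate incubation at room temperature.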

[4] = qHTS assay to identify small molecule antagonists of the peroxisome proliferator-activated receptor gamma (PPARg) signaling pathway - cell viability counter screen (AID 743194); details: Potency: co-treated with 50 nM rosiglitazone; note: nearly all actives have a fitted effect of over 55% in size; note: potency is the fitted concentration of half-maximal effect
In short: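 Viability was measured as CellTiter-Glo luminescence in GeneBLAzer PPARg UAS-bla HEK293H cells. These cells had been exposed 17 h at 37 C to compounds together with rosiglitazone at 50 nM final, with the beta-lactamase readout taken in the same wells.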

[5] = qHTS assay for small molecule agonists of the antioxidant response element (ARE) signaling pathway (AID 743202; active = well fitted activation curve with a large enough effect in the signal ratio in the repeat runs, not every such curve was filed as active; the % refers to the signal ratio)
In short: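 After 16 hours of compound treatment at 37 C, HepG2 cells with a stably integrated ARE-driven beta-lactamase reporter were loaded 2 hours at room temperature with LiveBLAzer B/G FRET substrate and fluorescence intensity measured.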

[6] = qHTS assay for small molecule agonists of the antioxidant response element (ARE) signaling pathway - cell viability counter screen (AID 743203; calls by dose curve; note: nearly all actives have a fitted effect of over 55% in size; note: potency is the fitted concentration of half-maximal effect)
In short: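 Parallel cytotoxicity read-out for the ARE-bla screen: HepG2 reporter cells, 16 hrs with compounds, then CellTiter-Glo luminescence.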

[7] = qHTS assay for small molecule activators of the heat shock response signaling pathway - cell viability counter screen (AID 743209); note: nearly all actives have a fitted effect of over 50% in size
In short: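 To flag cytotoxic compounds, HSE-bla HeLa cells plated at 1500 cells/well were dosed for 5 h at 37 C, followed by the reporter FRET read and then CellTiter-Glo, with luminescence recorded 30 min after reagent addition.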

[8] = qHTS assay for small molecule activators of the heat shock response signaling pathway (AID 743210; active = well fitted activation curve with a large enough effect in the signal ratio in the repeat runs, with a control signal flat, not every such curve was filed as active; the % refers to the signal ratio; note: series mostly up to about 63 µM)
In short: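 Compound exposure lasted 5 h at 37 C in HeLa cells carrying a heat-shock-element-driven beta-lactamase reporter. Read-out: fluorescence intensity after 2.5 h room-temperature loading with LiveBLAzer B/G FRET substrate.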

[9] = target: Peroxisome proliferator-activated receptor gamma (Homo sapiens) (UniProt P37231); test: qHTS assay to identify small molecule antagonists of the peroxisome proliferator-activated receptor gamma (PPARg) signaling pathway (AID 743191; calls by dose curve; note: series mostly up to about 63 µM; nearly all actives have a fitted effect of over 30% in size)
In short: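 Beta-lactamase reporter under UAS control in HEK293H PPARg-bla cells; compound treatment 17 h at 37C. Read-out: fluorescence intensity after 1 h room-temperature incubation with LiveBLAzer B/G FRET substrate.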

[10] = target: Aryl hydrocarbon receptor (Homo sapiens) (UniProt P35869); test: qHTS assay to identify small molecule that activate the aryl hydrocarbon receptor (AhR) signaling pathway (AID 743085);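 note: HG2L7.5c1 human HepG2 liver cells with stably integrated DRE-driven firefly reporter; series mostly up to about 70 µM; nearly all actives have a fitted effect of over 15% in size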
In short: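 Luminescence read-out: ONE-Glo reagent, 30 min at room temperature, in HG2L7.5c1 HepG2 reporter cells treated 24 h at 37C. Viability was measured beforehand by CellTiter-Fluor fluorescence after 30 min at 37C.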

Measured: Potency

Peroxisome proliferator-activated receptor gamma (Homo sapiens), sequence (P37231 whole entry, looked up): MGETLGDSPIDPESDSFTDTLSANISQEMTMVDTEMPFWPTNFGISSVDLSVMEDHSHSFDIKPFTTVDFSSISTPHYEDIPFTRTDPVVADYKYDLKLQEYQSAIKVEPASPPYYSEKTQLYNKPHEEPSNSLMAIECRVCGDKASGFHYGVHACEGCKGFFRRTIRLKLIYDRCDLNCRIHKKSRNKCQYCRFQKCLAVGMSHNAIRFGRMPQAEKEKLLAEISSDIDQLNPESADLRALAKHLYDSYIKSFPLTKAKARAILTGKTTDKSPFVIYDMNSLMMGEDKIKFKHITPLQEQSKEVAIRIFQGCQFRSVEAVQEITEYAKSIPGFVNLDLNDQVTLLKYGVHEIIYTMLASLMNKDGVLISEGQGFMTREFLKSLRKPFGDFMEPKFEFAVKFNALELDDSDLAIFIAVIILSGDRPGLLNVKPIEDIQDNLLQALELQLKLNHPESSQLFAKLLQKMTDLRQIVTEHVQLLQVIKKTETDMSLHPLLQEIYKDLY
Aryl hydrocarbon receptor (Homo sapiens), sequence (P35869 whole entry, looked up): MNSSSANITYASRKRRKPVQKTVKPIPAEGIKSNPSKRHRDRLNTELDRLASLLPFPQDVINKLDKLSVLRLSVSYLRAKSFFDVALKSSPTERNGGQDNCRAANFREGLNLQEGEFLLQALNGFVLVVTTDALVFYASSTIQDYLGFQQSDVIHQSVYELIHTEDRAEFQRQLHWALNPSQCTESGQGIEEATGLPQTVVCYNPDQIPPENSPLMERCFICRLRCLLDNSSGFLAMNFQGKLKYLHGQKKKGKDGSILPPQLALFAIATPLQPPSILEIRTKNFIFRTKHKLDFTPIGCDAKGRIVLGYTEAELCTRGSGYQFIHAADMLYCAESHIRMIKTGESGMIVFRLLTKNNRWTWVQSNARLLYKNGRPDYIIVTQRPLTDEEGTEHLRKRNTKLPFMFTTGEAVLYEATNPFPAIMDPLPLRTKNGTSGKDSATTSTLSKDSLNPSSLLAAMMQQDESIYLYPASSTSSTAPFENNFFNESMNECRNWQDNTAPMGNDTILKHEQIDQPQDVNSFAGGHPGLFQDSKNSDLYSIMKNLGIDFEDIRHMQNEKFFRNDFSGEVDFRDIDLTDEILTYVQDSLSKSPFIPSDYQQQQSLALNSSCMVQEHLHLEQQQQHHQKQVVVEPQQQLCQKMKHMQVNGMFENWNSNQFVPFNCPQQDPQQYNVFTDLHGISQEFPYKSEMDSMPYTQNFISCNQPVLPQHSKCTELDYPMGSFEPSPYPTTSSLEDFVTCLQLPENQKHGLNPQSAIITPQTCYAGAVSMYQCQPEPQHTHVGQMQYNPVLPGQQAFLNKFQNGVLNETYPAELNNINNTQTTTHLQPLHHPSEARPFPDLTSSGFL

C=C(Cl)Cl
not listed: [9] | [10]
inactive: all other assays above

C#CC(O)(C=CCl)CC (configuration not stated)
inactive: [9] | [4] | [5] | [6] | [7] | [8]

CCC(=O)O[C@@H]1C=C2CCC3C(CCC4(C)C3CC[C@@H]4OC(=O)CC)C2CC1 (some centres not stated)
inactive: [9] | [4] | [5] | [6] | [7] | [8]

O=[N+]([O-])/C=C/c1ccccc1
inactive: [2] | [7]
active: [1] 31.1 µM and 54.5 µM | [4] 31.4 µM and 24.5 µM | [6] 22 µM and 15.4 µM

CCOC(=O)c1cn2nc(OP(=S)(OCC)OCC)cc2nc1C
inactive: [1] | [2] | [4] | [6] | [7]

FC(Cl)(Cl)C(F)(Cl)Cl
inactive: [1] | [2] | [4] | [5] | [6] | [8]

CC(=O)OC(c1ccccc1)C(Cl)(Cl)Cl (configuration not stated)
not listed: [9] | [10]
inactive: all other assays above

c1ccc2c(c1)-c1cccc3cccc-2c13
not listed: [3] | [9] | [10]
inactive: all other assays above

CC(Cc1ccccc1)NCc1ccccc1Cl (configuration not stated)
not listed: [5] | [10]
inactive: all other assays above

CCC1CCC(=O)O1 (configuration not stated)
inactive: [2] | [5] | [6] | [7] | [8]

C[C@@H]1C[C@@H]([C@H](O)CC2CC(=O)NC(=O)C2)C(=O)[C@@H](C)C1
inactive: [3] | [4] | [6] | [7] | [8]

Cc1nc2ccccc2c(=O)n1-c1ccccc1Cl
active: [2] 47.5 µM
not listed: [1] | [5]
inactive: all other assays above

COc1cc(CC#N)cc(OC)c1OC
inactive: [4] | [5] | [6] | [7] | [8]

NP(N)(=O)NC(=O)c1ccc(F)cc1
not listed: [9] | [10]
inactive: all other assays above

O=C(O)C(F)(F)C(F)(F)C(F)(F)C(F)(F)C(F)(F)F
not listed: [1] | [2] | [9]
inactive: all other assays above
